Screening data deposited in PubChem BioAssay by several laboratories.
Most compounds without a hit are left out; they make up all but 3.8% or so of the library.
ADAM10 inh = inhibitors of human ADAM10; O14672; recombinant ADAM10, EDANS/DABCYL FRET peptide cleavage, 3 h; inhibition, % at 7 µM; 0.62% of 370,000 active;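 active = inhibition above a per-campaign cutoff equal to the mean of compounds falling between control-based bounds plus 3 SD, cut at about 20% in these data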;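 note: 0% = DMSO wells while the 100% control is not disclosed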
FGF22 binding = binders of recombinant human FGF22 by thermal shift. AID 651658. SYPRO orange fluorescence; percent of sucrose octasulfate shift, DMSO zero. activity (Tm shift, normalised), % at 9.99 µM. Q9HCT0. 1.5% of 340,000 active;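 active = mean Tm shift, scaled 0 neutral to 100 positive control, at about 1.3% or above, every replicate too, limit read from the data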
Target sequence (Q9HCT0 whole entry, looked up): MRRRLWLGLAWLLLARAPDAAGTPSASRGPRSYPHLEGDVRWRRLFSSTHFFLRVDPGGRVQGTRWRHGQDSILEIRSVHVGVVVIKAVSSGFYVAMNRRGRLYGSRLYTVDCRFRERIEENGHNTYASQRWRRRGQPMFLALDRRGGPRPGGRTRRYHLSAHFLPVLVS
Ecoli rRNA inh = inhibits bacterial ribosomal RNA function over humanized ribosomes | E. coli WT GFP vs humanized-ribosome RFP mutants, fluorescence, 24 h; stronger effect = lower value; DMSO median 0, no signal -100 | 1.6% of 350,000 active | GFP signal change (wild-type ribosome), % (concentration not given with the values);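 active = significant combined selectivity score with lowered wild-type GFP, culture density cut under 30%, mutant RFP and density less affected; inactive = any of these conditions unmet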
ADAM17 inh = inhibitors of human ADAM17. 0.83% of 370,000 active. P78536. recombinant ADAM17, EDANS/DABCYL FRET peptide cleavage. inhibition, % at 6.95 µM;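 active = inhibition above the mean of compounds lying between control limits plus 3 SD, set per campaign, cut at about 8.5% in these data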;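 note: 0% = DMSO-only wells as the low control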
KLK7 zymogen act = proKLK7 (human) activation, primary screen; purified proKLK7, EDANS-DABCYL substrate fluorescence; 100% is mature enzyme control, 0% vehicle; activation, % at 7 µM; 0.9% of 370,000 active;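 active = activation above the mean of all tested compounds plus 3 SD, computed per campaign excluding outliers beyond control limits, cut at about 13% in these data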
Target sequence (P49862 whole entry, looked up): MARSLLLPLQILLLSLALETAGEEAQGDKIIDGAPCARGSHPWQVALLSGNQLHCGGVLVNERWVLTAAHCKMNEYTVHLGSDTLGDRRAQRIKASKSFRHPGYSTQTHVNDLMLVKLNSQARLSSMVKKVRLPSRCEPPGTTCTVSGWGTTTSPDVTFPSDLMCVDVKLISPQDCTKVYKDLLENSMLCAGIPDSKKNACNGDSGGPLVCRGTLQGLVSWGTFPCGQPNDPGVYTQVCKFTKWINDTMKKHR
ADAM10 counter = ADAM10 inhibition, counter-screen for ADAM17 exosite hits; 47% of 2,900 active; inhibition, % at 6.95 µM; recombinant ADAM10, EDANS/DABCYL FRET peptide cleavage, 3 h; AID 743256; shares compounds with ADAM17 inh;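 active = mean inhibition over the triplicate runs exceeds the activity threshold set in the earlier primary screen, cut at about 20% in these data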;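 note: 0% = DMSO wells and 100% = marimastat wells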
ADAM17 confirm = human ADAM17 inhibition, confirmation; 65% of 2,900 active; recombinant ADAM17, EDANS/DABCYL QFRET peptide cleavage; shares compounds with ADAM17 inh; inhibition, % at 6.95 µM; AID 743257;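 active = mean inhibition across replicates above the hit cutoff set in the primary screen, cut at about 8.5% in these data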;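 note: 0% = DMSO wells and 100% = marimastat wells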
* marks the source's active call; other numbers are inactive results; · = no result given.

SMILES	ADAM10 inh	FGF22 binding	Ecoli rRNA inh	ADAM17 inh	KLK7 zymogen act	ADAM10 counter	ADAM17 confirm
Cc1ccccc1-c1nc(S(=O)(=O)c2ccc(Br)cc2)c(NCc2cccnc2)o1	19	0	-7	9.9*	-4	16	25*
Cc1ccc(-n2c(SCC(=O)NNC(=S)Nc3ccccc3)nc3ccccc3c2=O)cc1	13	·	·	12*	0	37*	11*
O=C(NCC[C@@H]1CC[C@@H](NC(=O)C2CCCCC2)[C@@H](CO)O1)c1cc(Cl)cc(Cl)c1	·	0	3	·	·	·	·
O=C(C[C@@H]1CC[C@@H]2[C@H](COC[C@@H](O)CN2C(=O)c2cnccn2)O1)NCc1ccccc1	·	0	3	·	·	·	·
Cc1cc(O)c(-c2cc(C(=O)Nc3cccnc3)[nH]n2)cc1C	-13	0	2	-8	0	·	·
Cc1ccc(NC(=O)CSc2nc3ccccc3c(=O)n2CCCC(=O)NCCCN2CCOCC2)cc1C	9	0	10	-1	0	·	·
CCN(c1cccc(C(F)(F)F)c1)S(=O)(=O)c1ccc2c(c1)CCN2C(C)=O	11	·	·	8.7*	0	20*	11*
O=C(CC1SC(N2CCCCC2)=NC1=O)Nc1cccc(C(=O)NCc2ccc(F)cc2)c1 (centres undefined)	3	0	2	3	0	·	·
CCC1(CC)SCCNC1=O	7	0	7	9.1*	1	-2	2
Cc1ccccc1OCCN1C(=O)c2ccccc2C1=O	2	0	4	0	0	·	·
CCOc1ccc(N=Nc2c(=O)[nH]n3c(=O)cc(C)[nH]c23)cc1	13	·	·	10*	0	15	12*
COCC(=O)Nc1ccc2c(c1)[C@H]1C[C@@H](CC(=O)NCc3cccc(F)c3)O[C@H](CO)[C@H]1O2	·	0	0	·	·	·	·
COc1cc(NC(=O)Cn2nnc(-c3ccccc3N)n2)cc(OC)c1	18	·	·	9.6*	-1	0	1
CC(Sc1nc2ccccc2s1)C(=O)N(C)Cc1ccccc1 (centres undefined)	-2	42	-13	8.8*	-1	5	4
OC1(c2ccccc2)CC(c2ccccc2)c2ccccc2O1 (centres undefined)	14	0	-53	9.2*	0	30*	16*
CNC[C@@H]1Oc2ncc(C#CC3CCCCC3)cc2C(=O)N([C@@H](C)CO)C[C@@H]1C	·	·	6	·	·	·	·
CN(C)CC(=O)N1[C@@H](CO)[C@H](c2ccccc2)C12CN(CC1CC1)C2	·	·	2	·	·	·	·
CSCSC1=C(C#N)C(c2ccccc2Cl)C(C(C)=O)=C(C)N1 (centres undefined)	4	·	·	15*	0	10	9.3*
COc1cccc(S(=O)(=O)N[C@H]2C=C[C@H](CC(=O)NCc3ccncc3)O[C@H]2CO)c1	·	·	1	·	·	·	·
CCOc1ccc(NC(=O)CN2CCN(c3ccc(F)cc3)CC2)cc1S(=O)(=O)N1CCCC1	-1	0	-9	11*	0	2	5
COc1ccc(C(C)(O)c2nc(-c3ccc4ccccc4c3)cs2)cc1 (centres undefined)	15	0	0	8.8*	1	7	6
c1ccc(Oc2ccc(-c3ccnc4nc(N5CCOCC5)nn34)cc2)cc1	-452	0	8	-167	-89	·	·
COCC(=O)N1C[C@@H](C)[C@@H](OC)CN(C)C(=O)c2cc(NS(C)(=O)=O)ccc2OC[C@H]1C	·	0	1	·	·	·	·
CN(Cc1cccs1)C(=O)CCc1ccc(S(=O)(=O)N2CCOCC2)cc1	1	·	·	11*	-1	-8	1
Cc1cc(C)c(C#N)c(Sc2nc(C)c([N+](=O)[O-])c(C)c2C#N)n1	12	1	9	4	0	·	·
SMILES	ADAM10 inh	FGF22 binding	Ecoli rRNA inh	ADAM17 inh	KLK7 zymogen act	ADAM10 counter	ADAM17 confirm
CCOc1cccc(OCCOc2ccc(C(=O)c3ccccc3)cc2)c1	10	0	8	10*	0	20	14*
C[C@@H]1CN([C@@H](C)CO)C(=O)CCCn2nncc2CO[C@@H]1CN(C)S(=O)(=O)c1ccc(C#N)cc1	9	0	1	9.5*	-1	13	9.5*
CC(C)CC#Cc1ccc([C@@H]2[C@@H](CO)N3CCCCN(C(=O)c4ccc5c(c4)OCO5)C[C@H]23)cc1	·	0	-53	·	·	·	·
Cc1ccc(CN2C(=O)[C@H]3Cc4c([nH]c5ccccc45)C(C)(C)N3C2=O)cc1	18	-1	-6	12*	2	18	12*
CCCc1cc(-c2[nH]ncc2-c2ccc3c(c2)OCCCO3)c(O)cc1OC	18	·	·	10*	0	28*	13*
Cc1ccc(-c2ccc([C@H]3[C@@H](CO)N4C(=O)CN(C(=O)c5ccncc5)C[C@@H]34)cc2)cc1	·	·	-4	·	·	·	·
CC1(C(=O)NS(=O)(=O)Cc2ccccc2)CCN1C(=O)C1(c2ccc(Cl)cc2)CC1 (centres undefined)	14	0	·	9.6*	-1	-5	0
CC(C)CNC(=S)NC1CC2CCCC(C1)N2Cc1cccs1 (centres undefined)	8	0	4	12*	0	11	7
CC(C)(C)C(=O)N1CCN(CCN2C(=O)c3cccc4cccc(c34)C2=O)CC1	-10	0	11	-3	-1	·	·
COc1ccc2sc(-c3ccc(S(C)(=O)=O)cc3)c(C(=O)NCCCN3CCCC3=O)c2c1	-86	0	-14	-24	3	·	·
COc1cccc(CN2C(=O)[C@@H]3Cc4c([nH]c5ccccc45)C(C)(C)N3C2=O)c1	15	0	-18	8.7*	0	19	14*
CN(C)S(=O)(=O)c1cccc(NC(=O)c2cccc(S(=O)(=O)N3CCc4ccccc43)c2)c1	12	0	-11	9.5*	-1	41*	22*
CCN(c1ccccc1)S(=O)(=O)c1c[nH]c2ccc([N+](=O)[O-])cc12	6	0	-49	9.3*	0	32*	16*
